PubChem BioAssay
Active and inactive are the calls of the source. Unless noted, the rule behind the calls is not given here.

Experiments:
[1] = tested on: XIP peptide (Xip251-270) binding; test: small-molecule binders of XIP peptide, primary screen, biochemical, small-molecule microarray, fluorescence 635/667 nm, 0.1 µg/mL protein (AID 1182); conditions: fluorescent protein binding, 635 nm, higher = more signal, called active from +8 up or from −8 down
XIP peptide (Xip251-270) = test: small-molecule binders of XIP peptide, primary screen, biochemical, small-molecule microarray, fluorescence 635/667 nm, 0.5 µg/mL protein (AID 1183); conditions: small-molecule microarray binding, fluorescence 635 nm; higher = more signal
[2] = Plasmodium falciparum growth inhibition, primary screen, strain 3D7, DAPI fluorescence, 100 nL (AID 1184);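 note: parasites grown inside human red blood cells in medium with human serum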; conditions: P. falciparum 3D7 growth, 3 d, higher = more signal
[3] = biological target: Homeobox protein Hox-A13 (Mus musculus) (UniProt Q62424); test: inhibitors of HoxA13-DNA binding, primary screen, biochemical, fluorescence polarization, labeled oligonucleotide (AID 1185); conditions: 15 min, higher = more signal, called active from +8 up or from −8 down
[4] = inhibitors of hydroxyurea-induced Chk1 phosphorylation, primary screen, imaging, HeLa, phospho-Chk1 antibody, percent positive cells (AID 1186); conditions: hydroxyurea-induced phospho-Chk1 immunofluorescence imaging, higher = more signal
[5] = inhibitors of hydroxyurea-induced Chk1 phosphorylation, primary screen, imaging, HeLa, phospho-Chk1 nuclear intensity (AID 1187); conditions: hydroxyurea-induced phospho-Chk1 immunofluorescence imaging, higher = more signal

Sequence of Homeobox protein Hox-A13 (Mus musculus) (Q62424 whole entry, looked up): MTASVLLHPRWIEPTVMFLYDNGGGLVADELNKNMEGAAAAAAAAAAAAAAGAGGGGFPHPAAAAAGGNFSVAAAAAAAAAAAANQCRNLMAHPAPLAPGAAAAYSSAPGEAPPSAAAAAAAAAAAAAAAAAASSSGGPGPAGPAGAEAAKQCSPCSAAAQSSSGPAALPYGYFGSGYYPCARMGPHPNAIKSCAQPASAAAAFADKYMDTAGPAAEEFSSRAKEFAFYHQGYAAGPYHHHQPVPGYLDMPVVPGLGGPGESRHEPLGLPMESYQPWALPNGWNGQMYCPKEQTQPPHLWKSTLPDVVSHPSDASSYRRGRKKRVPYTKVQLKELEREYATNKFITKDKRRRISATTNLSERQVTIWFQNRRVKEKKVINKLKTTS

| Compound | composite z-score [1] | composite z-score (XIP peptide (Xip251-270)) | z-score [2] | z-score [3] | z-score [4] | z-score [5] |
| --- | --- | --- | --- | --- | --- | --- |
| COc1ccc(C(O)C2C=CC3C(=O)N(C)C(=O)C3N2N2CCCCC2)cc1 (stereo not given) | 0.568 (inactive) | 0.37 | -0.0513 | -4.16 (inactive) | -1.52 (inactive) | -1.31 (inactive) |
| CC(CO)N1C(=O)[C@@H]2C3C(=O)OCCC/C=C\[C@H]3OC23C=CCN(Cn2nnc4ccccc42)C(=O)[C@@H]13 (stereo not given in full) | -0.584 (inactive) | 0.475 | 0.357 | -2.97 (inactive) | -0.235 (inactive) | 0.103 (inactive) |
| COc1cc2c(cc1OC)CN(C(=O)[C@H]1[C@@H]3C(=O)O[C@@H](c4ccccc4)[C@@H](c4ccccc4)N3[C@@H](c3ccc(OCCO)cc3)[C@]13C(=O)Nc1ccc(C#CCCO)cc13)CC2 | 0.527 (inactive) | 0.692 | -2.06 | 1.96 (inactive) | 0.0312 (inactive) | 0.157 (inactive) |
| C[C@]1(C(=O)NC2CC2)c2ccccc2C(=O)N(Cc2ccc(OC(F)(F)F)cc2)[C@H]1c1ccc(CO)cc1 | 0.282 (inactive) | -0.923 | 0.516 | -3.59 (inactive) | -0.0307 (inactive) | -0.521 (inactive) |
| COC(=O)c1c(CC[C@@H](CO)NC(=O)N[C@H](Cn2cc(-c3ccccc3C)nn2)C(C)C)oc(C(C)=O)c1C(=O)OC | -0.0077 (inactive) | -0.0163 | -1.85 | -0.127 (inactive) | 1.16 (inactive) | 0.823 (inactive) |
| O=C1c2ccccc2[C@](Cc2ccccc2I)(C(=O)NCCN2CCOCC2)[C@H](c2ccc(CO)cc2)N1Cc1ccccc1 | 0.198 (inactive) | 0.67 | -0.74 | -5.76 (inactive) | -0.0525 (inactive) | -0.321 (inactive) |
| C=C[C@@H](C)[C@H](OC(=O)Nc1ccc(SC)cc1)c1ccc(OCCO)cc1 | 0.263 (inactive) | -0.0795 | -0.005 | -4.89 (inactive) | -0.405 (inactive) | 0.433 (inactive) |
| CCCNC(=O)[C@@]1(c2ccc([N+](=O)[O-])cc2)CC(=O)N(C2CCCCC2)[C@@H]1c1ccc(CO)cc1I | 0.423 (inactive) | 0.845 | -1.66 | -5.34 (inactive) | -0.0439 (inactive) | 0.329 (inactive) |
| NCCCCCNC(=O)[C@@H]1C[C@@H]2C(=O)N[C@@H](CCCCN)C(=O)N2[C@@H]1c1cccc(OCCO)c1 | 0.824 (inactive) | 0.793 | -0.119 | -0.453 (inactive) | 0.0424 (inactive) | -0.0136 (inactive) |
| C[C@H]1C2=C3C(CC[C@H]4C(OCc5ccc(F)cc5C(F)(F)F)OC[C@](C)([C@@H]34)N(C(=O)OC(C)(C)C)C2)C(CO)C1CO (stereo not given in full) | 0.456 (inactive) | 0.724 | -0.736 | -4.04 (inactive) | 0.491 (inactive) | 0.52 (inactive) |
| CN1C(=O)C2C=CC(C(O)Cc3ccccc3)N(N(c3ccccc3)c3ccccc3)C2C1=O (stereo not given) | -0.072 (inactive) | 0.645 | -0.077 | -2.48 (inactive) | 0.077 (inactive) | -0.0628 (inactive) |
| O=C1O[C@@H](c2ccccc2)[C@@H](c2ccccc2)N2[C@@H](c3ccc(O)cc3)[C@]3(C(=O)Nc4ccccc43)[C@@H](C(=O)Nc3nc4ccccc4s3)[C@H]12 | 1.03 (inactive) | 0.638 | -0.247 | 2.05 (inactive) | -0.193 (inactive) | -0.259 (inactive) |
| CCOC(=O)C[C@H]1[C@H](OC(=O)c2ccc(-c3ccccc3)cc2)[C@@H](NC(=O)c2ccc3ccccc3n2)c2cc(OCCCO)ccc2N1C(=O)c1ccccc1 | -0.0549 (inactive) | 0.266 | -1.1 | -2.05 (inactive) | 0.188 (inactive) | 0.16 (inactive) |
| C=C(/C(=C/C[C@@H](OC(=O)c1ccncc1)c1ccccc1OCCO)c1cc(C(=O)OC)ccc1OC)C(C)C | 0.214 (inactive) | 0.596 | -2.94 | -3.84 (inactive) | -1.77 (inactive) | -1.86 (inactive) |
| O=C1OCCC=C[C@H]2OC34C=CCN(c5ccc(Cl)cc5)C(=O)[C@H]3N(CCCCCO)C(=O)[C@@H]4C12 (stereo not given in full) | 0.445 (inactive) | -0.342 | 0.684 | -5.82 (inactive) | 0.578 (inactive) | 0.434 (inactive) |
